Coupling enz = inhibits coupling enzyme system, counter-screen for aldolase hits; coupling enzyme system counterscreen, AmpLite Red fluorescence; activity change, negative = inhibition, % at 58.2 µM, hits read low; hit rate 0.67% among 290,000; in the data active = activity change below about -30%
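First, compound is pin-transferred into glyceraldehyde-3-phosphate coupling-enzyme reagent at 57.5 uM final and held 10 min at RT. Next, substrate, coupling system and AmpLite Red are added. After 20 min RT, fluorescence (525/598 nm) is read.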
GALK inhibitor = galactokinase (human) inhibition. Potency, µM (series often up to 57.5 µM), usual class: inhibitors. Purified GALK, Kinase-Glo residual ATP luminescence. P51570. hit rate 0.007% among 270,000. AID 1868
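The enzyme phosphorylates galactose (100 uM) using ATP (35 uM); inhibition is detected as higher residual ATP, quantified by bioluminescence after 1 h reaction at room temperature, pH 8.0.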
PLK1 PBD block = inhibitors of human PLK1 polo-box domain binding; hit rate 2.8% among 360,000; Potency, µM, usual class: inhibitors; Plk1 PBD binding of FITC phosphopeptide, fluorescence polarization; AID 720504; P53350; note: series mostly up to about 57 µM; nearly all actives have a fitted effect of over 65% in size
VDR inh = inhibitors of human vitamin D receptor | P11473 | VDR-SRC2-3 peptide fluorescence polarization, 2 h | Potency, µM, actives largely listed as inhibitors | hit rate 0.93% among 400,000 | AID 504847
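Fluorescence polarization assay measuring small-molecule disruption of VDR binding to the coregulator peptide SRC2-3. Compounds were pin-transferred (23 nl) into the reagent mix and incubated 2 h at room temperature before reading.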
USP1-UAF1 inh = USP1/UAF1 (human) deubiquitinase inhibition; Potency, µM (top dose mostly 57.1 µM), actives largely listed as inhibitors; recombinant USP1/UAF1, Ub-Rhodamine cleavage fluorescence; O94782; AID 743255; hit rate 0.23% among 390,000; note: nearly all actives have a fitted effect of over 60% in size
Target sequence (O94782 whole entry, looked up): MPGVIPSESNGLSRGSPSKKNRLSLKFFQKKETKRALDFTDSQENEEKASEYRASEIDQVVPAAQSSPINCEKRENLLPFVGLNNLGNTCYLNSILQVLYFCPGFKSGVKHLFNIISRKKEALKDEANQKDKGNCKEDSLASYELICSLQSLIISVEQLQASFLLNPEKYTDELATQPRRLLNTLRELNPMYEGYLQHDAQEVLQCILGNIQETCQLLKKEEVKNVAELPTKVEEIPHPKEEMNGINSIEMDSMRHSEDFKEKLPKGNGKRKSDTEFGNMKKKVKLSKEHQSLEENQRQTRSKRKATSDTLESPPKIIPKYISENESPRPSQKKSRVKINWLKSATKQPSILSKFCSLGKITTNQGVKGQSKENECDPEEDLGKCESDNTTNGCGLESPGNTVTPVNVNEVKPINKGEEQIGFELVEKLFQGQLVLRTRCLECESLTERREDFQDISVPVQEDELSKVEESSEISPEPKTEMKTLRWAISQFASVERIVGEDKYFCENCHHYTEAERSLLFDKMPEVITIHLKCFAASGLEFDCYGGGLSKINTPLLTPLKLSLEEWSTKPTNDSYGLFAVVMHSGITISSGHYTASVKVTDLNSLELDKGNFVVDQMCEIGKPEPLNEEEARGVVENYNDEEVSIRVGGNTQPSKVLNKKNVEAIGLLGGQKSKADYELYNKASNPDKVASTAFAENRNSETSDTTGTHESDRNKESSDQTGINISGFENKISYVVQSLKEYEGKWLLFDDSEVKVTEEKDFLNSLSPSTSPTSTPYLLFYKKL
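Step one: compound is pinned into 1nM USP1/UAF1 in HEPES pH 7.8 buffer with TCEP. Step two: 15 min room-temperature incubation. Step three: Ub-Rho (150nM final) starts cleavage, tracked by fluorescence over six one-minute reads.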
USP2a block = USP2a (human) protease inhibition; hit rate 0.01% among 330,000; Potency, µM (doses to about 38.3 µM), usual class: inhibitors; USP2 core, Ub-CHOP2 coupled fluorogenic reporter, 485/531; AID 463254
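Deubiquitinase activity read as fluorescence (485/531 nm) after Ub-CHOP2 cleavage activates the enterokinase reporter on its substrate; USP2 core 10nM, Ub-CHOP2 and substrate 25nM each, 30min compound preincubation then 60min RT; data normalized to NEM, curves fitted.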
Of the large screens only hits and unclear results are named; the others gave an inactive call. A selection: hits, their analogues and other compounds. The true share with any hit is near 3.2%. Unless noted, calls come from the whole dose curve; as a rule, active = well fitted curve in the direction sought with a large enough effect; inconclusive = small, poorly fitted or top-dose-only effect, or another doubt; inactive = no such curve, though single readings can be large; an effect the other way counts as inactive or inconclusive.

COc1ccc(S(=O)(=O)N2CCCC2C(=O)Nc2nnc(-c3cccnc3)s2)cc1 (centres undefined)	PLK1 PBD block 27µM, VDR inh inconclusive, USP1-UAF1 inh inconclusive
CC1CCCCC1NC(=O)c1cc2ccccc2o1 (centres undefined)	PLK1 PBD block 30µM
O=C(CSc1ccccn1)c1ccc(F)cc1	PLK1 PBD block 26.7µM, VDR inh inconclusive
COC(=O)c1c(NC(=O)Cn2cnc([N+](=O)[O-])n2)sc2c1CCC(C)C2 (centres undefined)	PLK1 PBD block 18.9µM, VDR inh inconclusive
COCCN(CC1CCCN(C2Cc3ccccc3C2)C1)C(=O)c1cccs1 (centres undefined)	none
CCC(=O)Nc1cccc(-c2nnc(SCC(=O)NCc3ccco3)n2C)c1	none
Nc1sc2c(c1C(=O)NC1CC1)CCCC2	PLK1 PBD block 19µM, VDR inh 79µM (no result: Coupling enz, GALK inhibitor)
O=C(N/C=C\c1ccccc1)NCc1ccc(Cl)cc1Cl	PLK1 PBD block 21µM
O=C(Nc1nc(-c2ccccc2)cs1)c1ccc(Br)o1	PLK1 PBD block 30µM, VDR inh inconclusive
O=C(Nc1ccccc1)C1CCN(C(=O)c2ccco2)CC1	none
CCOc1cc(/C=N/Nc2nnc(C)n2N)ccc1O	none
COc1cc(NC(=O)c2cccnc2SC)cc(OC)c1OC	none
Fc1ccc(SCCc2ccncc2)cc1	PLK1 PBD block 23.8µM, VDR inh inconclusive
Nc1ccc(/C=C/c2ccc3ncccc3c2)cc1	USP1-UAF1 inh inconclusive
COCCn1nnnc1CN1CCC(O)(c2cccc(C(F)(F)F)c2)CC1	none
COc1ccc(/C=N/n2cnn(Cc3ccccc3Cl)c2=S)cc1	PLK1 PBD block 27µM, VDR inh inconclusive
CC1=NN(c2ccc(Cl)cc2)C(=O)/C1=C\c1cccn1-c1ccc(S(N)(=O)=O)cc1	none (no result: GALK inhibitor)
O=C1/C(=C/c2cccc(Br)c2)SC(=S)N1/N=C/c1cc([N+](=O)[O-])ccc1O	PLK1 PBD block 19µM, VDR inh inconclusive
CC(=O)c1ccc(N2CCN(C(=O)Cn3cnc(S(=O)(=O)N4CCCCC4)c3)CC2)cc1	PLK1 PBD block 27µM (no result: Coupling enz)
O=C1CC(c2ccccc2)CC(O)=C1C=Nc1ccccc1 (centres undefined)	PLK1 PBD block 24µM
Cc1nnc(N/N=C/c2cc(C)n(-c3ccc(F)cc3)c2C)n1N	Coupling enz -42, USP1-UAF1 inh inconclusive (no result: GALK inhibitor)
Cc1ccc(CN(C(=O)COc2ccc(Br)cc2)C2CCS(=O)(=O)C2)o1 (centres undefined)	PLK1 PBD block 12µM, VDR inh inconclusive
CCOC(=O)c1sc(NC(=O)CCCCl)nc1C	none
COc1ccc(NC(=O)NCc2ccco2)c(OC)c1	PLK1 PBD block 12µM, VDR inh inconclusive
Cc1cc(NC(=O)CSc2nnc(C3COc4ccccc4O3)n2N)no1 (centres undefined)	PLK1 PBD block 7.5µM, VDR inh inconclusive
O=C(Cn1sc2ccccc2c1=O)Nc1ccc(Cl)cc1	PLK1 PBD block 5.3µM, USP1-UAF1 inh inconclusive (no result: Coupling enz, GALK inhibitor, VDR inh, USP2a block)
O=S(=O)(Cc1cc(-c2ccccc2Cl)no1)c1ccccc1	none
CCC(NC(=O)NC1CCCCC1)c1ccccc1 (centres undefined)	none
Cc1ccccc1NC(=O)COC(=O)Cc1ccsc1	PLK1 PBD block 27µM
Cc1ccc(-n2cccc2/C=C2\C(=N)N3N=C(c4ccco4)SC3=NC2=O)cc1	PLK1 PBD block 29.9µM
O=C(COC(=O)/C=C/c1ccccc1[N+](=O)[O-])NC1CCS(=O)(=O)C1 (centres undefined)	none
COc1ccc(OCc2nn3c(-c4ccco4)nnc3s2)cc1	none
c1coc(-c2nnc3sc(Cc4cccs4)nn23)c1	PLK1 PBD block 26.7µM
CCNC(=O)c1ccccc1SCc1ccccc1	none
Cc1ccc(NC(=S)N2CCN(C(=O)c3ccccc3)CC2)c(C)c1	PLK1 PBD block 27µM
CC1(N2CCOCC2)CC2(O)C(=[N+]1[O-])CCc1c2no[n+]1[O-] (centres undefined)	PLK1 PBD block 6µM, USP1-UAF1 inh inconclusive
COc1cccc(NC(=O)Nc2nnc(Cc3ccccc3F)s2)c1	none
NNC(=O)CSc1c(-c2ccccc2)c2cc(Cl)ccc2[nH]c1=O	none
Cc1ccc(NC(=O)c2cncc(Br)c2)cc1S(=O)(=O)N(C)C	PLK1 PBD block 15µM, VDR inh 45µM
O=c1[nH]c2ccc(Cl)cc2c(O)c1-c1ccccc1	none
CCc1cc(=O)oc2cc(OCC(=O)NCc3ccccn3)ccc12	PLK1 PBD block 27µM, VDR inh inconclusive (no result: Coupling enz)
O=C(COc1ccccc1)NCc1cccs1	none
CC(=O)Nc1ccc(S(=O)(=O)/N=C2\C(=O)c3ccccc3C([O-])=C2n2cc[n+](-c3ccccn3)c2)cc1	Coupling enz -38.9, USP1-UAF1 inh 25.1µM
COc1cccc(CN=CC2=C(O)CC(C)(C)CC2=O)c1OC	none
Cn1cnc([N+](=O)[O-])c1S(=O)(=O)Oc1ccc(Cl)cc1	PLK1 PBD block inconclusive, VDR inh 25µM, USP1-UAF1 inh inconclusive (no result: Coupling enz, GALK inhibitor, USP2a block)
O=C(c1ccco1)N1CCN(C/C=C/c2ccccc2)CC1	PLK1 PBD block 29.9µM
Cc1ccc(NC(=O)c2cc(N3C(=O)C=CC3=O)ccc2N2CCOCC2)cc1Cl	PLK1 PBD block 4.7µM, VDR inh 45µM
O=c1cc(CO)oc(C(Nc2ccccn2)c2ccc(F)cc2)c1O (centres undefined)	PLK1 PBD block 15µM, VDR inh 28µM
Cc1cc(C)cc(NC(=O)C2CCN(C(=O)[C@@H]3Cc4ccccc4CN3)CC2)c1	PLK1 PBD block 4.74µM, VDR inh inconclusive
CCn1nc(NC(=O)c2ccncc2)c2cc3ccc(C)cc3nc21	none
COc1cc(CNc2cccc3[nH]c(C(F)(F)F)nc23)cc(OC)c1	PLK1 PBD block 26.7µM, VDR inh inconclusive (no result: GALK inhibitor)
CCS(=O)(=O)C1=NN2C(=N)/C(=C\c3ccc(OS(=O)(=O)c4ccccc4)c(OC)c3)C(=O)N=C2S1	none (no result: Coupling enz, PLK1 PBD block, VDR inh, USP1-UAF1 inh)
O=C(CCS(=O)(=O)c1ccccc1)Nc1nc(-c2ccccn2)cs1	none (no result: Coupling enz, GALK inhibitor, USP2a block)
O=C(/C=C/c1c(F)cccc1Cl)c1ccc(O)cc1	VDR inh 79µM
CN(C)S(=O)(=O)c1cccc(NC(=O)c2cncc(Br)c2)c1	none

Bioassay records from PubChem BioAssay.
